Active and inactive are the calls of the source. A call without a number means that no potency is given here. Calls follow the shape of the full dose curve.

A short description of the experiment: G protein-coupled receptor (GPCR) small molecule agonists, calcium flux assay: HEK293 wild type cell line counter screen (AID 1920065). The settings on record: HEK293 WT calcium flux, fluorescence, agonist mode; series mostly up to 57.6 µM. The text has this: U.S. Tox21 Program National Center for Advancing Translational Sciences [NCATS] Division of Preclinical Innovation [DPI] U.S. Environmental Protection Agency [EPA] National Institutes of Environmental Health Sciences [NIEHS] National Toxicology Program [NTP] U.S. Food and Drug Administration [FDA] Assay overview: The increased intracellular calcium release that occurred upon G protein-coupled receptor (GPCR) activation led to the frequent use of calcium flux assays to detect GPCR activation. For the purpose of studying and screening compounds that may activate GPCR, receptor-overexpressing models were typically generated using Hek293 wild-type (WT) cells. In order to eliminate the compounds that may have induced calcium release for non-specific activation, a counter-assay utilizing calcium flux on Hek293 WT cells was performed. The data were formulated in order to serve as a control for any calcium flux detection utilizing Hek293 cells with either GPCR overexpression or gene modification. The procurement of Hek293 WT cells from ATCC. Fluorescence intensity can be utilized to determine the activation of the compound in a calcium flux assay. As a counter control, this cell line was utilized to screen the Tox21 10K compound library.
Assay Protocol Summary: Hek293 cells were dispensed at 1500cells/4uL/well in 1536-well black wall/clear bottom plates using a multidrop dispenser. After the assay plates were incubated at a 37 C/5% CO2 incubator for 18 hours, 4 uL of Calcium Dye Solution was added to each well. The plates were incubated at 37 C for 1 hour. For agonist mode, 23 nL of compounds dissolved in DMSO, positive control (ATP) or DMSO only was transferred to the assay plate by a pin tool station. The fluorescence intensity in the plates was measured using FDSS 7000EX kinetic plate reader with a filter set of Ex/Em=480/540 for 3 min at 1 sec intervals. Each test compound was measured at 15 concentrations and in triplicates.
(In general: Calcium flux is commonly read through the fluorescence of an indicator in the cells.)
In the case of `C=C1CC[C@H](O)CC1=C/C=C1\CCC[C@]2(C)[C@@H]([C@H](C)/C=C/[C@H](C)C(C)C)CC[C@@H]12`, the Potency result was “inactive”.

As for `O=S(=O)(O)c1cc(O)ccc1O`, the Potency entry was “inactive”.

Take `COC(=O)C1=C(C)NC(C)=C(C(=O)OC(C)C)C1c1cccc2nonc12` (stereo not given): the Potency result is “inactive”.

For the compound `COc1cc(C(C)C)c2c(c1)S(=O)(=O)N(COc1cc(=O)n3cccc(OCCN4CCCCC4)c3n1)C2=O`, the activation is 1.49% [at 11.8 µM] (inactive).

Take `OCCN1CCOCC1`: the Potency result is “inactive”.

On to `COc1ccc2cc(CCC(C)=O)ccc2c1`, for which the Potency result is “inactive”.

In the case of `C[C@H](CCC(=O)O)[C@H]1CC[C@H]2[C@@H]3CC[C@@H]4C[C@H](O)CC[C@]4(C)[C@H]3CC[C@]12C`, the Potency result is “inactive”.

Take `O=C(c1ccccc1)C1CCC1`: the Potency entry was “inactive”.

As to `CC(C)COC(=O)/C=C/c1ccccc1`, the Potency result is “inactive”.

In the case of `CC(C)COC(=O)CC(C(=O)OCC(C)C)S(=O)(=O)O` (stereo not given), the Potency entry was “inactive”.

As to `Cc1cccc(OCC(O)CNC(C)(C)C)c1C` (stereo not given), the Potency result was “inactive”.

As to `Nc1ccc([N+](=O)[O-])c(N)c1`, the Potency result was “inactive”.

For the compound `C/C=C/C(=O)C1=C(C)CCCC1(C)C`, the Potency entry was “inactive”.

Consider `Sc1nc2ccccc2s1`, for which the Potency entry is “inactive”.

Regarding `CN1CC[C@H](c2c(O)cc(O)c3c(=O)cc(-c4ccccc4Cl)oc23)[C@H](O)C1`, the Potency entry was “inactive”.

On to `NS(=O)(=O)c1ccc(C(=O)O)cc1`, for which the Potency result was “inactive”.

On to `CN(C)C(=O)NC1(c2ccccc2)CCN(CC[C@@]2(c3ccc(F)c(F)c3)CN(C(=O)c3ccccc3)CCO2)CC1`, for which the Potency entry is “inactive”.

Consider `CC(C)(C)c1cc(CCC(=O)OCC(COC(=O)CCc2cc(C(C)(C)C)c(O)c(C(C)(C)C)c2)(COC(=O)CCc2cc(C(C)(C)C)c(O)c(C(C)(C)C)c2)COC(=O)CCc2cc(C(C)(C)C)c(O)c(C(C)(C)C)c2)cc(C(C)(C)C)c1O`, for which the Potency entry was “inactive”.

As for `CC(=O)OCC(=O)[C@@]1(O)CC[C@H]2[C@@H]3CCC4=CC(=O)CC[C@]4(C)[C@H]3C(=O)C[C@@]21C`, the Potency result was “inactive”.

In the case of `Nc1ccc(F)cc1`, the Potency entry is “inactive”.

`Cc1ccc(O)c(C(C)(C)C)c1`: the Potency result was “inactive”.

Consider `COc1ccc(COC=O)cc1`, for which the Potency result was “inactive”.

In the case of `O/N=C/C=N/O`, the Potency entry was “inactive”.

Take `O=C(Nc1cccc(Cl)c1)OCC#CCCl`: the Potency result was “inactive”.

With `C[C@@H](CN(C)C)CN1c2ccccc2Sc2ccccc21`, the Potency result was “inactive”.

With `C[C@H]1[C@H](NC(=O)/C(=N/OC(C)(C)C(=O)O)c2csc(N)n2)C(=O)N1S(=O)(=O)O` (stereo in doubt), the Potency entry is “inactive”.

In the case of `O=C(O)COC(=O)Cc1ccccc1Nc1c(Cl)cccc1Cl`, the Potency entry was “inactive”.

Consider `CC1(C)CCC[C@]2(C)[C@H]3CCO[C@]3(C)CC[C@@H]12`, for which the Potency entry is “inactive”.

Regarding `CC(=O)OC(C)C[N+](C)(C)C` (stereo not given), the Potency result was “inactive”.

In the case of `Nc1ccc(C(=O)Nc2ccccc2N)cc1`, the Potency result was “inactive”.

As for `CN(C)CCN(Cc1ccccc1)c1ccccn1`, the Potency result was “inactive”.

`CCCCN1C[C@H](O)[C@@H](O)[C@H](O)[C@H]1CO`: the Potency entry is “inactive”.

`Nc1nnc(-c2ccc([N+](=O)[O-])o2)o1`: the Potency entry is “inactive”.

Regarding `C=C(C)C(=O)OCC(O)COc1ccc(C(C)(C)c2ccc(OCC(O)COC(=O)C(=C)C)cc2)cc1` (stereo not given), the Potency result was “inactive”.

As to `CC(C)(C)c1ccc(OCC2CO2)cc1` (stereo not given), the Potency entry is “inactive”.

In the case of `CC(C)OC(=O)CCC(=O)OC(C)C`, the Potency result was “inactive”.

As for `N#Cc1ccccc1O`, the Potency result was “inactive”.

With `CC/C=C/CCCCCCCCCCOC(C)=O`, the Potency result is “inactive”.

On to `CC(C)=CCCC(C)CC(=O)O` (stereo not given), for which the Potency entry was “inactive”.

In the case of `CC[C@@H]([C@H](C)O)n1ncn(-c2ccc(N3CCN(c4ccc(OC[C@@H]5CO[C@@](Cn6cncn6)(c6ccc(F)cc6F)C5)cc4)CC3)cc2)c1=O`, the Potency result was “inactive”.
